# Inconclusive results are not listed. Entries that show only a call come without a potency. Active and inactive are the calls of the source. Unless noted, calls come from the whole dose curve; as a rule, active = well fitted curve in the direction sought with a large enough effect; inconclusive = small, poorly fitted or top-dose-only effect, or another doubt; inactive = no such curve, though single readings can be large; an effect the other way counts as inactive or inconclusive.
# How the values were obtained:
# [1] = target: Luciferin 4-monooxygenase (Photinus pyralis) (UniProt P08659); test: Biochemical firefly luciferase enzyme assay for NPC (AID 624030);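 note: purified P. pyralis luciferase at 10 nM with luciferin and ATP substrate; nearly all actives have a fitted effect of over 70% in size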
# Method in brief: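 Counter-screen for direct inhibition of the luciferase enzyme by approved-drug library compounds, run at 10 nM enzyme in 50 mM Tris acetate (final). Luminescence was read within 5 min of enzyme-buffer addition and normalized to PTC124 versus DMSO (0%).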
# [2] = S16 Schwann cell viability assay (CellTiter-Glo assay) (AID 624031);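 note: native untransfected S16 rat Schwann cells; cellular ATP luminescence as a viability measure; nearly all actives have a fitted effect of over 70% in size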
# Method in brief: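 Following overnight culture in 10% FBS DMEM, parental S16 rat Schwann cells are dosed for 24 h at 37 °C. Viability is read as CellTiter-Glo luminescence and expressed as % activity relative to DMSO (0%) and no-cell wells.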
# [3] = S16 Schwann cell PMP22 intronic element firefly luciferase assay (AID 624032); note: nearly all actives have a fitted effect of over 30% in size; note: potency is the fitted concentration of half-maximal effect
# Method in brief: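 Rat S16 Schwann cells stably carrying a PMP22 intronic element-driven Fluc reporter were seeded overnight, then exposed to compounds for 24 h at 37 °C. Luminescence was normalized to PTC124 (positive control) and DMSO (0% activity).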
# [4] = S16 Schwann cell PMP22 intronic element beta-lactamase assay (AID 624044; calls by dose curve; note: nearly all actives have a fitted effect of over 15% in size)
# Method in brief: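 Rat S16 Schwann cells with beta-Lac driven by a PMP22 intronic element, compound-treated 24 h at 37 °C. LiveBLAzer FRET B/G read: 460 nm normalized to potassium clavulanate vs DMSO; 535 nm FRET as viability; concentration-effect curves classified.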
# [5] = system: 7G8; test: qHTS profiling for inhibitors of Plasmodium falciparum proliferation (AID 504749); note: nearly all actives have a fitted effect of over 60% in size; note: potency is the fitted concentration of half-maximal effect; details: P. falciparum in erythrocytes, SYBR Green DNA, 72 h; series mostly up to 28.7 µM
# Method in brief: (§1)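 Parasite proliferation within erythrocytes, 72 h exposure. Endpoint: SYBR Green I fluorescence after overnight lysis at room temperature. Controls: 0.29 uM artemisinin, DMSO.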
# [6] = system: CP194; test: as above; details: P. falciparum in erythrocytes, SYBR Green DNA, 72 h; series mostly up to 28.7 µM
# Method in brief: as §1
# [7] = system: CP201; test: as above; details: P. falciparum in erythrocytes, SYBR Green DNA, 72 h; series mostly up to 28.7 µM
# Method in brief: as §1
# [8] = system: CP211; test: as above; details: P. falciparum in erythrocytes, SYBR Green DNA, 72 h; series mostly up to 28.7 µM
# Method in brief: as §1
# [9] = system: CP215; test: as above; details: P. falciparum in erythrocytes, SYBR Green DNA, 72 h; series mostly up to 28.7 µM
# Method in brief: as §1
# [10] = system: CP262; test: as above; details: P. falciparum in erythrocytes, SYBR Green DNA, 72 h; series mostly up to 28.7 µM
# Method in brief: as §1
# [11] = system: CP291; test: as above; details: P. falciparum in erythrocytes, SYBR Green DNA, 72 h; series mostly up to 28.7 µM
# Method in brief: as §1
# [12] = system: CP305; test: as above; details: P. falciparum in erythrocytes, SYBR Green DNA, 72 h; series mostly up to 28.7 µM
# Method in brief: as §1
# [13] = system: CP315; test: as above; details: P. falciparum in erythrocytes, SYBR Green DNA, 72 h; series mostly up to 28.7 µM
# Method in brief: as §1
# [14] = system: CP325; test: as above; details: P. falciparum in erythrocytes, SYBR Green DNA, 72 h; series mostly up to 28.7 µM
# Method in brief: as §1
# [15] = system: CP335; test: as above; details: P. falciparum in erythrocytes, SYBR Green DNA, 72 h; series mostly up to 28.7 µM
# Method in brief: as §1
# [16] = system: Dd2; test: as above; details: P. falciparum in erythrocytes, SYBR Green DNA, 72 h; series mostly up to 28.7 µM
# Method in brief: as §1
# [17] = system: GB4; test: as above; details: P. falciparum in erythrocytes, SYBR Green DNA, 72 h; series mostly up to 28.7 µM
# Method in brief: as §1
# [18] = system: PC15; test: as above; details: P. falciparum in erythrocytes, SYBR Green DNA, 72 h; series mostly up to 28.7 µM
# Method in brief: as §1
# [19] = target: Glutathione peroxidase 1 (Homo sapiens) (UniProt P07203); test: Primary qHTS Assay for Inhibitors of Recombinant Selenoprotein Glutathione Peroxidase 1 (GPX1) (AID 1845191); note: nearly all actives have a fitted effect of over 65% in size
# Method in brief: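 Recombinant GPX1 (10 nM final) was preincubated with compound for 30 min at room temperature, then reacted with 1 mM GSH, 0.5 mM CHP, 0.5 mM NADPH and 100 nM glutathione reductase; NADPH fluorescence (340/450 nm) was read at 0 and 15 min.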
# [20] = qHTS for Inhibitors of Ubiquitin-specific Protease USP2a Using CHOP2 as the Reporter: K633 Counterscreen (AID 652168)
# Method in brief: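 Cell-free interference counterscreen without USP2a: compounds pinned into enzyme-free buffer (20 mM Tris pH 8, 2 mM beta-mercaptoethanol, 0.05% Chaps), then DiUb K48-4IQF substrate added (100 nM stock); fluorescence read kinetically, Ex 525/Em 598.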
# Sequence of Luciferin 4-monooxygenase (Photinus pyralis) (P08659 whole entry, looked up): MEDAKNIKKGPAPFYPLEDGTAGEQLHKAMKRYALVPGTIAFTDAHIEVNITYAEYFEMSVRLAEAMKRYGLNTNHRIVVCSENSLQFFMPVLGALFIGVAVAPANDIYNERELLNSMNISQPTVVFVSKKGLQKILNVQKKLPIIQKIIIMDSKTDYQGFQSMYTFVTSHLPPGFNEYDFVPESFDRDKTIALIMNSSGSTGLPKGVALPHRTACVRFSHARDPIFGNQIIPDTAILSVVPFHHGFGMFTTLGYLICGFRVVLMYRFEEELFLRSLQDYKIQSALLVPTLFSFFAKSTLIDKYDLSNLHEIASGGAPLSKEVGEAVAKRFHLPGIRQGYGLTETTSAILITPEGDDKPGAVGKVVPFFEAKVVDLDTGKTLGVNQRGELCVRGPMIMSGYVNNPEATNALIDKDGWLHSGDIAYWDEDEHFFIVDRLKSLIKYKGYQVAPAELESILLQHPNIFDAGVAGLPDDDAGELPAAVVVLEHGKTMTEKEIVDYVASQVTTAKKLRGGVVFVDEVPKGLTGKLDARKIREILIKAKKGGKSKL
# Sequence of Glutathione peroxidase 1 (Homo sapiens) (P07203 whole entry, looked up): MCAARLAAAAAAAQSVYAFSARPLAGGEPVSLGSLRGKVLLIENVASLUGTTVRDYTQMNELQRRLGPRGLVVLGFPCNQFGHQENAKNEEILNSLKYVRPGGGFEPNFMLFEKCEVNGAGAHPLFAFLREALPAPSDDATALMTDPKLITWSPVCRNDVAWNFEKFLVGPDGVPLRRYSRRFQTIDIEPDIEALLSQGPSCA
smiles,measurement,setting,value
COc1ccc(CCNC[C@@H](O)c2ccc(O)cc2)cc1OC,Potency,[1],inactive
same,outcome,[2],inactive
same,Potency,[3],inactive
same,outcome,[4],inactive
same,Potency,[5],inactive
same,Potency,[6],inactive
same,Potency,[7],inactive
same,Potency,[8],inactive
same,Potency,[9],inactive
same,Potency,[10],inactive
same,Potency,[11],inactive
same,Potency,[12],inactive
same,Potency,[13],inactive
same,Potency,[14],inactive
same,Potency,[15],inactive
same,Potency,[16],inactive
same,Potency,[17],inactive
same,Potency,[18],inactive
CN=C(N)NCCCC(N)C(=O)O (stereo not drawn),Potency,[1],inactive
same,outcome,[2],inactive
same,Potency,[3],inactive
same,outcome,[4],inactive
same,Potency,[5],inactive
same,Potency,[6],inactive
same,Potency,[7],inactive
same,Potency,[8],inactive
same,Potency,[9],inactive
same,Potency,[10],inactive
same,Potency,[11],inactive
same,Potency,[12],inactive
same,Potency,[13],inactive
same,Potency,[14],inactive
same,Potency,[15],inactive
same,Potency,[16],inactive
same,Potency,[17],inactive
same,Potency,[18],inactive
Cc1ccccc1N1CCN(S(=O)(=O)C[C@]23CCC(CC2NC(=O)[C@@H](N)CCS(C)(=O)=O)C3(C)C)CC1 (stereo partly drawn),Potency,[19],inactive
C[C@@H](Oc1cc(C(=O)Nc2ccc(C(=O)N3CCN(C)CC3)cc2)nnc1N)c1c(Cl)ccc(F)c1Cl,Potency,[19],inactive
Cc1c(C(=O)Nc2ccc(Oc3ccnc4[nH]cc(-c5ccccc5)c34)c(F)c2)c(=O)n(-c2ccc(F)cc2)n1C,Potency,[19],inactive
NC(=O)c1cccc2c(NC(CN3CCC3)c3ccc(Cl)c(C(F)(F)F)c3)ncnc12 (stereo not drawn),Potency,[19],inactive
CCCc1cc(C(=O)N[C@H](Cc2ccc(-c3cccc(OC(F)(F)F)c3)nc2)C(=O)N[C@@H]2CCNC2)sc1C,Potency,[19],inactive
CN1C(=O)CCC1c1cccnc1 (stereo not drawn),Potency,[1],inactive
same,outcome,[2],inactive
same,Potency,[3],inactive
same,outcome,[4],inactive
same,Potency,[5],inactive
same,Potency,[6],inactive
same,Potency,[7],inactive
same,Potency,[8],inactive
same,Potency,[9],inactive
same,Potency,[10],inactive
same,Potency,[11],inactive
same,Potency,[12],inactive
same,Potency,[13],inactive
same,Potency,[14],inactive
same,Potency,[15],inactive
same,Potency,[16],inactive
same,Potency,[17],inactive
same,Potency,[18],inactive
O=C1NC(=O)[C@@H](c2c[nH]c3ccccc23)[C@H]1c1cn2c3c(cccc13)CCC2,Potency,[19],inactive
CN1C[C@H](C(=O)N[C@]2(C)O[C@@]3(O)C4CCCN4C(=O)[C@H](Cc4ccccc4)N3C2=O)C[C@@H]2c3cccc4[nH]cc(c34)C[C@H]21 (stereo partly drawn),Potency,[5],0.158 µM (active)
same,Potency,[16],2.82 µM (active)
same,Potency,[18],1.12 µM (active)
COc1cc2c(cc1OC)C(c1ccccc1)CN(C)CC2 (stereo not drawn),Potency,[1],inactive
same,outcome,[2],inactive
same,Potency,[3],inactive
same,outcome,[4],inactive
same,Potency,[6],inactive
same,Potency,[7],inactive
same,Potency,[8],inactive
same,Potency,[9],inactive
same,Potency,[10],inactive
same,Potency,[11],inactive
same,Potency,[12],inactive
same,Potency,[13],inactive
same,Potency,[14],inactive
same,Potency,[18],inactive
CC(C)(C)[C@]1(O)CCN2CC3c4ccccc4CCc4cccc(c43)[C@@H]2C1 (stereo partly drawn),Potency,[1],inactive
same,Potency,[3],36.1 µM (active)
same,Potency,[5],11.2 µM (active)
same,Potency,[9],inactive
same,Potency,[12],inactive
same,Potency,[13],inactive
same,Potency,[15],10.7 µM (active)
same,Potency,[16],10 µM (active)
same,Potency,[17],9.53 µM (active)
CC(C)C[C@H]1C(=O)N2CCCC2[C@]2(O)O[C@](NC(=O)[C@@H]3C=C4c5cccc6[nH]c(Br)c(c56)C[C@H]4N(C)C3)(C(C)C)C(=O)N12 (stereo partly drawn),Potency,[1],inactive
same,outcome,[2],inactive
same,outcome,[4],inactive
same,Potency,[5],0.708 µM (active)
same,Potency,[6],13.5 µM (active)
same,Potency,[7],13.5 µM (active)
same,Potency,[8],15.1 µM (active)
same,Potency,[9],8.49 µM (active)
same,Potency,[10],8.49 µM (active)
same,Potency,[11],10.7 µM (active)
same,Potency,[12],10.7 µM (active)
same,Potency,[14],9.53 µM (active)
same,Potency,[15],3.79 µM (active)
same,Potency,[16],2.51 µM (active)
same,Potency,[17],6.01 µM (active)
same,Potency,[18],7.94 µM (active)
O=[S+]([O-])(NCc1nccs1)c1ccc(Nc2nc(-c3ccccc3)cs2)cc1,outcome,[20],inactive
O=C(Nc1nc(-c2ccccc2)cs1)c1ccncc1NS(=O)(=O)c1cccc2cccnc12,outcome,[20],inactive
N#Cc1ccc(N[S+](=O)([O-])c2ccc(Nc3nc(-c4ccccc4)cs3)cc2)cc1,outcome,[20],inactive
Cc1ccc(S(=O)(=O)Nc2cc3c(cc2C(=O)Nc2nc(-c4ccccc4)cs2)OCO3)cc1,outcome,[20],inactive
O=S(=O)(Nc1nccs1)c1ccc(Nc2nc(-c3ccccc3)cs2)cc1,outcome,[20],inactive
Cc1ccc(S(=O)(=O)Nc2ccc(Br)cc2C(=O)Nc2nc(-c3ccccc3)cs2)cc1,outcome,[20],inactive

# Reference: PubChem BioAssay (NCATS)
